test: JC-1 mitochondrial potential readout, lung cancer cells – cell-based, A549, JC-1 fluorescence, basal, 24 h, 100 nL, profiling panel (AID 1138); settings: higher = more signal;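 also: A549 lung adenocarcinoma cells under basal conditions with no added stimulus; test concentration not given here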

Row | SMILES | z-score
1 | C=C(COC)/C(=C/C[C@H](OC(C)=O)c1ccc(CO)o1)c1cc(C(=O)OC)ccc1OC | -0.91
2 | O=C(NCCN1CCOCC1)C1N=C(c2ccc(OCCCO)cc2)N(c2ccccc2)O1 (stereo not given) | 1.23
3 | COCCOC(=O)N1C(=O)[C@@]2(c3cc(C#CCCO)ccc31)[C@H](C(=O)N1CCCCCCC1)[C@H]1C(=O)O[C@H](c3ccccc3)[C@H](c3ccccc3)N1[C@@H]2c1ccc(OCCO)cc1 | -0.821
4 | COc1cc(Br)cc(C(O)C2C=CC3C(=O)N(C)C(=O)C3N2N2CCCCC2)c1OC (stereo not given) | -0.85
5 | C=C(C)[C@@H]1CC=C(C(O)C2C=CC3C(=O)N(C)C(=O)C3N2Nc2ccccc2)CC1 (stereo not given in full) | 0.54
6 | O=C(N1CCCCC1)[C@]1(Cc2ccccc2)N=C(c2ccc(OCCCO)cc2)O[C@@H]1c1ccccc1 | -1.62
7 | CC(C)c1ccc(NN2C(C(O)c3ccc(B(O)O)cc3)C=CC3C(=O)N(c4ccccc4)C(=O)C32)cc1 (stereo not given) | -0.641
8 | C=CCNC(=O)[C@@H]1[C@H]2C(=O)O[C@H](c3ccccc3)[C@H](c3ccccc3)N2[C@H](c2ccccc2OCCO)[C@@]12C(=O)N(C(=O)OCCOC)c1ccccc12 | 0.432
9 | CC(C)C(O)C1C=CC2C(=O)N(c3ccccc3)C(=O)C2N1Nc1ccc([N+](=O)[O-])cc1 (stereo not given) | -0.0625
10 | COC(=O)[C@@]1(Cc2ccc(OC)cc2)[C@@H]2C(=CC(=O)[C@H]2CC(=O)C(=O)N2CCCC2)CN1C(=O)c1ccccc1 | 1.55
11 | COC(=O)[C@@]1(Cc2ccc(OC)cc2)[C@H]2c3cc(C(=O)N(C)C)n(Cc4ccc(S(C)(=O)=O)cc4)c3C[C@H]2CN1C(=O)c1ccccc1 | 0.956
12 | COCCOC(=O)N1C(=O)[C@@]2(c3cc(C#CC4(O)CCCCCC4)ccc31)[C@H](c1ccc(OCCO)cc1)N1[C@H](c3ccccc3)[C@H](c3ccccc3)OC(=O)[C@H]1[C@@H]2C(=O)N1CCN(c2ncccn2)CC1 | -1.1
13 | COc1ccc(C#Cc2ccc3c(c2)[C@]2(C(=O)N3)[C@H](C(=O)Nc3nc4ccccc4s3)[C@H]3C(=O)O[C@H](c4ccccc4)[C@H](c4ccccc4)N3[C@@H]2c2ccc(O)cc2)cc1 | -2.22
14 | OCCCC1=CC(c2cccs2)N(Cc2cc3c(cc2Br)OCO3)CC1 (stereo not given) | 1.39
15 | CCN(CC)c1ccc(N2CC=CC34O[C@@H]5C=CCCOC(=O)C5[C@H]3C(=O)N(CCCCCCO)[C@@H]4C2=O)cc1 (stereo not given in full) | -0.115
16 | CCCCCN1CC=CC23O[C@@H]4/C=C\CCC(C)OC(=O)C4[C@H]2C(=O)N(C(C)CO)[C@@H]3C1=O (stereo not given in full) | 0.157
17 | CC(C)OC(=O)C=C1C[C@@H](c2ccccn2)O[C@@H](c2ccccn2)O1 | 0.0752
18 | C=CCOC(=O)[C@H]1[C@@H]2C(=O)O[C@@H](c3ccccc3)[C@@H](c3ccccc3)N2[C@@H](c2ccc(OCCOC(=O)[C@@H]3C[C@@H]4C(=O)N[C@@H](CCCCNC(C)=O)C(=O)N4[C@@H]3c3ccc(O)cc3)cc2)[C@]12C(=O)Nc1ccccc12 | -1.55

Row | SMILES | z-score
19 | Cc1nc2cc(Br)ccc2c(=O)o1 | 0.0359
20 | C=CCOC(=O)[C@H]1[C@@H]2C(=O)O[C@@H](c3ccccc3)[C@@H](c3ccccc3)N2[C@@H](c2ccc(OCCOC(=O)[C@H]3C[C@H]4C(=O)N[C@@H](CCCCNC(C)=O)C(=O)N4[C@H]3c3ccc(O)cc3)cc2)[C@]12C(=O)Nc1ccc(I)cc12 | -0.804
21 | C=C[C@@H](COC(=O)OC(C)(C)C)N(Cc1ccc(OC)cc1)S(=O)(=O)c1ccc(Br)cc1 | 3.28
22 | COc1ccc([Si](C)(C)[C@H]2[C@H](CCO)O[C@@]3(C(=O)N(Cc4ccc(N(C=O)c5ccccc5)cc4)c4ccccc43)[C@@H]2C)cc1 | 0.357
23 | COCCOC(=O)N1C(=O)[C@@]2(c3cc(C#Cc4ccc(OC)cc4)ccc31)[C@H](c1ccc(OCCO)cc1)N1[C@H](c3ccccc3)[C@H](c3ccccc3)OC(=O)[C@H]1[C@@H]2C(=O)N1CCN(c2ncccn2)CC1 | -0.918
24 | COc1ccc(C#Cc2ccc3c(c2)[C@]2(C(=O)N3)[C@H](c3ccccc3OCCO)N3[C@H](c4ccccc4)[C@H](c4ccccc4)OC(=O)[C@H]3[C@@H]2C(=O)Nc2nc3ccccc3s2)cc1 | -2.28
25 | CCCC[C@@H]1C[C@H]1[C@@H](NC(=O)C(C)(C)C)c1ccc(C(F)(F)F)cc1 | -1.08
26 | COC(=O)C(CC#Cc1ccc2c(c1)[C@]1(C(=O)N2)[C@H](c2ccc(OCCO)cc2)N2[C@H](c3ccccc3)[C@H](c3ccccc3)OC(=O)[C@H]2[C@@H]1C(=O)Nc1nc2ccccc2s1)C(=O)OC | -2.05
27 | COc1ccc(CCNC(=O)[C@@]2(Sc3ccc(C)cc3)CC(=O)N(C(C)C)[C@@H]2c2ccc(CO)cc2I)cc1 | 0.968
28 | COC(=O)[C@@]1(Cc2ccc(F)cc2)[C@H]2c3cc(C(=O)N4CCCC4)n(Cc4ccc(S(C)(=O)=O)cc4)c3C[C@H]2CN1C(=O)c1ccccc1 | 0.427
29 | O=C1c2ccccc2[C@](Cc2ccccc2I)(C(=O)NCCN2CCOCC2)[C@H](c2ccc(CO)cc2)N1C1CCCCC1 | 1.34
30 | COC(=O)[C@@]1(CCS(=O)(=O)c2ccccc2)N=C(c2ccc(OCCCO)cc2)O[C@H]1c1ccccc1CN=[N+]=[N-] | -0.229
31 | COCCOC(=O)N1C(=O)[C@@]2(c3cc(C#CCNC(N)=O)ccc31)[C@H](C(=O)Nc1nc3ccccc3s1)[C@H]1C(=O)O[C@H](c3ccccc3)[C@H](c3ccccc3)N1[C@@H]2c1ccc(OCCO)cc1 | -2.31
32 | CC(C)NC(=O)[C@@H]1c2ccccc2C(=O)N(C2Cc3ccccc3C2)[C@H]1c1ccc(CO)cc1 | 2.54
33 | CC(C)=CCCC(C)=CC(O)C1C=CC2C(=O)N(C)C(=O)C2N1Nc1ccccc1 (stereo not given) | 0.797
34 | [N-]=[N+]=NCc1ccccc1C[C@]1(C(=O)N2CCCCC2)N=C(c2ccc(OCCCO)cc2)O[C@H]1c1ccccc1N=[N+]=[N-] | -0.756
35 | CCOC(=O)C[C@H]1[C@H](OC(=O)c2ccc(C(=O)c3ccccc3)cc2)[C@@H](NC(=O)CC(C)C)c2cc(OCCCO)ccc2N1C(=O)c1ccc2ccccc2n1 | 1.78
